Laboratory results: PubChem BioAssay (Tox21)
Several values for one entry are separate records, joined by “and”; a condition that tells them apart may be missing. Equal values may be shown once. Records with an inconclusive call do not appear. The source holds several records for some structures; these can differ, active in one and inactive in another. Activity calls are given as the source filed them. Unless noted, calls come from the whole dose curve.

How the values were obtained:
[1] = Nuclear factor erythroid 2-related factor 2/antioxidant responsive element (Nrf2/ARE) small molecule agonists: qHTS cell viability counter screen in human keratinocytes (AID 1919968; active = well fitted curve in the direction sought with a large enough effect in the repeat runs; an effect the other way counts as inactive or inconclusive; note: nearly all actives have a fitted effect of over 55% in size; note: potency is the fitted concentration of half-maximal effect)
Procedure, shortened: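 Cells of the KeratinoSens line were plated at 1,500 per well and left for 5 h before compound transfer from DMSO stocks. After a 23 h incubation (37 C, 5% CO2), CellTiter-Fluor was added. Signal was taken as fluorescence intensity 1 h later.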

[2] = Nuclear factor erythroid 2-related factor 2/antioxidant responsive element (Nrf2/ARE) small molecule agonists: luciferase reporter gene qHTS assay in human keratinocytes (AID 1919969); note: nearly all actives have a fitted effect of over 35% in size; note: potency is the fitted concentration of half-maximal effect
[3] = molecular target: Gonadotropin-releasing hormone receptor (Homo sapiens) (UniProt P30968); test: Human gonadotropin-releasing hormone receptor (GnRHR) small molecule agonists, calcium flux assay in GnRHR-HEK293 cells (AID 1920063); note: nearly all actives have a fitted effect of over 35% in size
Chain of Gonadotropin-releasing hormone receptor (Homo sapiens) (P30968 whole entry, looked up): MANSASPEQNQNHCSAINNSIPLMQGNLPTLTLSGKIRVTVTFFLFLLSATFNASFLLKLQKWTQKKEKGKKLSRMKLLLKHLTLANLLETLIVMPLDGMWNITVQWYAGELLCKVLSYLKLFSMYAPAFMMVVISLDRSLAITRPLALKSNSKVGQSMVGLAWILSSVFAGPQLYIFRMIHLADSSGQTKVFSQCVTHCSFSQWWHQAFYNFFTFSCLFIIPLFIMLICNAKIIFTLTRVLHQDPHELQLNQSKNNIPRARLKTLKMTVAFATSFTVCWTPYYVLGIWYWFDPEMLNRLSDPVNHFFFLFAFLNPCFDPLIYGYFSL
Procedure, shortened: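 Compounds dissolved in DMSO are pin-transferred onto dye-loaded GnRHR-HEK293 cells, which were seeded 18 h before at 37 C/5% CO2. Calcium signal is read as fluorescence intensity at 1 s intervals for 3 min.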

[4] = molecular target: KiSS-1 receptor (Homo sapiens) (UniProt Q969F8); test: Human kisspeptin (KISS1R) small molecule agonists, calcium flux assay in KISS1R-HEK293 cells (AID 1920064; active = well fitted curve in the direction sought with a large enough effect in the repeat runs; an effect the other way counts as inactive or inconclusive)
Chain of KiSS-1 receptor (Homo sapiens) (Q969F8 whole entry, looked up): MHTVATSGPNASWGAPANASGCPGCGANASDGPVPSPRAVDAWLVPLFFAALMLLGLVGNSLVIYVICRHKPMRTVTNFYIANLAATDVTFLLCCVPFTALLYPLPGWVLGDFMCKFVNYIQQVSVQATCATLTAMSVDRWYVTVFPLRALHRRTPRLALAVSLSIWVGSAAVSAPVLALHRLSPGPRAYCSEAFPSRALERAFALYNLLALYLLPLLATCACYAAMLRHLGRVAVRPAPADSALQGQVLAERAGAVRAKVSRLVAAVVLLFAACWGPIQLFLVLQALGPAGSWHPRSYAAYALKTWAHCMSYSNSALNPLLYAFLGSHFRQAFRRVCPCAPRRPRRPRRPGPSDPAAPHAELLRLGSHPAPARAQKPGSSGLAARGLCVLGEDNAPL
Procedure, shortened: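 Cell line: HEK293, stable human KISS1R. Dye loading 1 h at 37 C after 18 h culture. Read: kinetic fluorescence, 480/540 nm, 3 min at 1 s intervals.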

[5] = G protein-coupled receptor (GPCR) small molecule agonists, calcium flux assay: HEK293 wild type cell line counter screen (AID 1920065)
Procedure, shortened: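 Tox21 10K compounds, 15 concentrations each in triplicate, pin-transferred in DMSO onto dye-loaded cells; kinetic read at 480/540 nm for 3 min, 1 s intervals.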

[6] = p53 small molecule agonists, cell-based qHTS assay with human liver microsomes (AID 1963577);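 note: p53 response element beta-lactamase reporter cells with liver microsomes plus NADPH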
Procedure, shortened: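 HLM-supplemented p53RE-bla reporter assay: 16 h compound exposure at 37 C, microsomes and NADPH each 0.5 mg/mL final, read by fluorescence intensity.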

[7] = p53 small molecule agonists, cell-based qHTS assay with human liver microsomes: qHTS cell viability counter screen (AID 1963579); note: nearly all actives have a fitted effect of over 45% in size; note: potency is the fitted concentration of half-maximal effect
Procedure, shortened: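 Viability of p53RE-bla cells is measured as CellTiter-Glo luminescence following a 16 h, 37 C incubation with compound, liver microsomes from human donors and NADPH.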

[8] = p53 small molecule agonists, cell-based qHTS assay with rat liver microsomes: qHTS cell viability counter screen (AID 1963580); note: nearly all actives have a fitted effect of over 45% in size; note: potency is the fitted concentration of half-maximal effect
Procedure, shortened: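 Counter screen for cytotoxicity under metabolic activation: rat liver microsomes and NADPH, 0.5 mg/mL final each, added with compounds to p53RE-bla HCT-116 cells; 16 h at 37 C, then ATP luminescence read.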

[9] = p53 small molecule agonists, cell-based qHTS assay: qHTS cell viability counter screen (AID 1963581); note: nearly all actives have a fitted effect of over 45% in size; note: potency is the fitted concentration of half-maximal effect
Procedure, shortened: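 ATP content measured by luminescence in HCT-116 p53RE-bla cells treated 16 h at 37 C, same wells as the reporter screen.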

[10] = molecular target: 5-hydroxytryptamine receptor 2A (Homo sapiens) (UniProt P28223); test: 5-hydroxytryptamine receptor 2A (HTR2A) small molecule antagonists, cell-based qHTS assay (AID 1963586); note: nearly all actives have a fitted effect of over 45% in size
Chain of 5-hydroxytryptamine receptor 2A (Homo sapiens) (P28223 whole entry, looked up): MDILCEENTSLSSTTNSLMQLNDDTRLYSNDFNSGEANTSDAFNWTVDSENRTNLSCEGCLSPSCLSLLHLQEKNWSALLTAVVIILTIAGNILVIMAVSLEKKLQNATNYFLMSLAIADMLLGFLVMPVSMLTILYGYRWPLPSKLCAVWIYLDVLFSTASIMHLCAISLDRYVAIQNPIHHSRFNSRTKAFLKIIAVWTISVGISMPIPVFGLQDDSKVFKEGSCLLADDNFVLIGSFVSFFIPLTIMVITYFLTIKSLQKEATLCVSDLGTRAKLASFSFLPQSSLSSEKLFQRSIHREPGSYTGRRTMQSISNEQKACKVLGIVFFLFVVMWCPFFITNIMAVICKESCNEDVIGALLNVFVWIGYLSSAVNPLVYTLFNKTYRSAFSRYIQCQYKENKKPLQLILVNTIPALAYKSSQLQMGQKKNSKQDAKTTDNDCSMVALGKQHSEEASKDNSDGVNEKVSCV
Procedure, shortened: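 CHO cells stably expressing human HTR2A were plated for 18 h at 37 C, then loaded with calcium dye for 1 h. Compounds were preincubated 5 min at room temperature before DOI (4 nM solution) was added. Kinetic fluorescence was read for 3 min.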

[11] = molecular target: 5-hydroxytryptamine receptor 2A (Homo sapiens) (UniProt P28223); test: 5-hydroxytryptamine receptor 2A (HTR2A) small molecule agonists, cell-based qHTS assay (AID 1963587); note: nearly all actives have a fitted effect of over 30% in size
Procedure, shortened: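 HTR2A-CHO cells, plated 18 h at 37 C/5% CO2, dye-loaded 1 h at 37 C; compounds in DMSO added by pin tool (agonist mode). Intracellular calcium flux read as kinetic fluorescence on FDSS over 2 min at 1 s intervals.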

[12] = molecular target: Muscarinic acetylcholine receptor M1 (Homo sapiens) (UniProt P11229); test: Cholinergic receptor muscarinic 1 (CHRM1) small molecule antagonists, cell-based qHTS assay (AID 1963588); note: nearly all actives have a fitted effect of over 40% in size
Chain of Muscarinic acetylcholine receptor M1 (Homo sapiens) (P11229 whole entry, looked up): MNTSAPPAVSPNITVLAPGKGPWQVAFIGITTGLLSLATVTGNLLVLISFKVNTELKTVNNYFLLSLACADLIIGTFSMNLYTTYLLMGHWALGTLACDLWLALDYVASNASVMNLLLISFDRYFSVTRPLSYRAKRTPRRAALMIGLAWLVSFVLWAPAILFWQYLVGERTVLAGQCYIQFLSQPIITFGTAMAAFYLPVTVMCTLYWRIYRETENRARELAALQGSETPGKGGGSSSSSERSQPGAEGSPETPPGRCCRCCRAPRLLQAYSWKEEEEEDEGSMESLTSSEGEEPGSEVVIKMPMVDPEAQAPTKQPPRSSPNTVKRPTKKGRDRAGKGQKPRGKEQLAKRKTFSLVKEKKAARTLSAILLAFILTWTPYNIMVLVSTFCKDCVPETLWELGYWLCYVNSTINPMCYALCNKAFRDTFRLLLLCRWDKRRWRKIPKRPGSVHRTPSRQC
Procedure, shortened: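 Compounds were tested at 15 concentrations in three independent runs. Dye-loaded CHRM1-CHO cells were exposed 5 min at room temperature before stimulation by acetylcholine added at 50nM. Intracellular calcium was read kinetically on FDSS for 3 min.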

[13] = molecular target: Muscarinic acetylcholine receptor M1 (Homo sapiens) (UniProt P11229); test: Cholinergic receptor muscarinic 1 (CHRM1) small molecule agonists, cell-based qHTS assay (AID 1963589); note: nearly all actives have a fitted effect of over 35% in size
Procedure, shortened: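 Homogeneous fluorescence calcium flux, agonist mode. Human M1-expressing CHO cells; compound dosed at 15 concentrations, three independent runs; signal sampled every 1 sec.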

[14] = cAMP Responsive Elements (CRE) small molecule agonists, cell-based qHTS assay (AID 1963590)
Procedure, shortened: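 HEK 293T cells stably bearing CRE-bla were plated at 2,000 cells per well and rested 18 h. Compounds, positive controls or DMSO were added for 3 h at 37 C. LiveBLAzer B/G substrate was then loaded for 2 h at room temperature.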

[15] = molecular target: Beta-2 adrenergic receptor (Homo sapiens) (UniProt P07550); test: Adrenergic beta2 receptor (ADRB2) small molecule antagonists, cell-based qHTS assay (AID 1963592); note: nearly all actives have a fitted effect of over 50% in size; note: potency is the fitted concentration of half-maximal effect
Chain of Beta-2 adrenergic receptor (Homo sapiens) (P07550 whole entry, looked up): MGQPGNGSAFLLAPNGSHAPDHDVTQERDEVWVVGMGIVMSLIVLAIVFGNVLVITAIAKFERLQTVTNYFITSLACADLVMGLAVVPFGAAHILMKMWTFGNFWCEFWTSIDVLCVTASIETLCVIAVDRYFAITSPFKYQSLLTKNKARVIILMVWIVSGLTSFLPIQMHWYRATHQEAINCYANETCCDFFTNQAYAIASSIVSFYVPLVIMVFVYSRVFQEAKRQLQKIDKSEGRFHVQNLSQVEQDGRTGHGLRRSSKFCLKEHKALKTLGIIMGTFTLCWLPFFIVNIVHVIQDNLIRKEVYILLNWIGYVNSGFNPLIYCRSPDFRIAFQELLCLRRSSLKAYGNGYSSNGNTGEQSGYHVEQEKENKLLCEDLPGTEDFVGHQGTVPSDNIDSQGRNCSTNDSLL
Procedure, shortened: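 Assay format: CHO-ADRB2 cells, 18-20hr seeding at 37C/5% CO2, then compound plus 1nM isoproterenol agonist mix for 0.5hr RT. Homogeneous time-resolved fluorescence cAMP detection after 1hr, expressed as 665/615 nm ratio.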

[16] = molecular target: D(2) dopamine receptor (Homo sapiens) (UniProt P14416); test: Dopamine D2 receptor (DRD2) small molecule agonists, cell-based qHTS assay (AID 1963594); note: nearly all actives have a fitted effect of over 35% in size
Chain of D(2) dopamine receptor (Homo sapiens) (P14416 whole entry, looked up): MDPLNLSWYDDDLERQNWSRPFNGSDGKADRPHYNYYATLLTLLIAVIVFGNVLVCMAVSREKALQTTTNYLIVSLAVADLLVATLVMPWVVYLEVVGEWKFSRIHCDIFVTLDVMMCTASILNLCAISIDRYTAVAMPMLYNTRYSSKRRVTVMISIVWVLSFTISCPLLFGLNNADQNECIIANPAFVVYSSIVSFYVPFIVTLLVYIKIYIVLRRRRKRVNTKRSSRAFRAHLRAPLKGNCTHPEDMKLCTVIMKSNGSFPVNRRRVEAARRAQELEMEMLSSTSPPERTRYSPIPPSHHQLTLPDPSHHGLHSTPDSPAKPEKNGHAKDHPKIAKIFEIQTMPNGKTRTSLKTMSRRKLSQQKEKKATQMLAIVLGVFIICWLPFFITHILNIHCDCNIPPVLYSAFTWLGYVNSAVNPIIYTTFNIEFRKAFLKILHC
Procedure, shortened: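 HEK293 cells stably expressing DRD2 were cultured 24 h at 37 C, then given Ro20-1724 (0.1 mM final) and compounds for 10 min at room temperature. NKH477 (200nM) was then added for 30 min. cAMP was read by HTRF.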

[17] = molecular target: D(2) dopamine receptor (Homo sapiens) (UniProt P14416); test: Dopamine D2 receptor (DRD2) small molecule antagonists, cell-based qHTS assay (AID 1963595; active = well fitted inhibition curve with a large enough effect in the signal ratio in the repeat runs, with a control signal flat; the % refers to the signal ratio)
Procedure, shortened: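 Cells were plated and grown for 24 h at 37 °C. Ro20-1724 (0.1 mM final) went in first, then compound for 10 min. NKH477 (200 nM) with quinpirole (12 nM) followed for 30 min at RT, then HTRF detection reagents for 1 h.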

[18] = p53 small molecule agonists, cell-based qHTS assay with rat liver microsomes (AID 1963578)
Procedure, shortened: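 Quantitative HTS of the Tox21 10K library: p53RE-bla cells, rat liver microsomes plus NADPH at 0.5 mg/mL final each, 16 h at 37 C, beta-lactamase fluorescence detection.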

[19] = cAMP Responsive Elements (CRE) small molecule antagonists, cell-based qHTS assay (AID 1963591; active = well fitted inhibition curve with a large enough effect in the signal ratio in the repeat runs, not every such curve was filed as active; the % refers to the signal ratio)
Procedure, shortened: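 First, CRE-bla HEK293T cells settled 18 h at 37 C. Next, compound and 0.25 uM final NKH477 were applied for 3 h. Last, LiveBLAzer B/G substrate was loaded for 2 h at room temperature.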

[20] = molecular target: Beta-2 adrenergic receptor (Homo sapiens) (UniProt P07550); test: Adrenergic beta2 receptor (ADRB2) small molecule agonists, cell-based qHTS assay (AID 1963593);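 note: CHO cells stably overexpressing human ADRB2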
Procedure, shortened: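 CHO cells stably over-expressing ADRB2 were plated overnight at 37C, then dosed with compounds plus a stimulation mix containing 100uM IBMX and 25uM Ro-20-1724 for 0.5hr at room temperature. cAMP was measured by HTRF competition, 1hr.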

Measured: Potency

Nc1nc2ccccc2[nH]1
not listed: [18] | [19] | [20]
inactive: all other assays above

COc1ccccc1OCC(O)CO (stereo not drawn)
not listed: [7] | [10] | [11] | [12] | [13] | [17]
inactive: all other assays above

Oc1c(Cl)cc(Cl)c(Cl)c1Cc1c(O)c(Cl)cc(Cl)c1Cl
active: [1] 21.6 µM and 30.6 µM and 26.6 µM | [2] 24.3 µM | [8] 18.2 µM and 32.4 µM | [9] 18.2 µM
inactive and 48.6 µM (active): [15]
inactive: [3] | [4] | [5] | [6] | [18] | [16] | [17]

OC[C@H]1O[C@H](O[C@]2(CCl)O[C@H](CCl)[C@@H](O)[C@@H]2O)[C@H](O)[C@@H](O)[C@H]1Cl
not listed: [7]
inactive: all other assays above

COc1cc(NC(=O)CC(C)=O)c(OC)cc1Cl
not listed: [14] | [18] | [19] | [20]
inactive: all other assays above

Brc1cc(Oc2cc(Br)c(Br)c(Br)c2Br)c(Br)c(Br)c1Br
20.5 µM (active) and inactive: [7]
68.9 µM (active) and inactive: [2]
not listed: [13] | [18]
inactive: all other assays above

O=S(=O)(O)c1ccc2ccccc2c1
not listed: [7]
inactive: all other assays above

O=C(Cl)c1c(Cl)c(Cl)c(C(=O)Cl)c(Cl)c1Cl
not listed: [7] | [11]
inactive: all other assays above

C=C(C)C(=O)O
not listed: [7]
inactive: all other assays above

CC(CCC(=O)O)(c1ccc(O)cc1)c1ccc(O)cc1
not listed: [18] | [20]
inactive: all other assays above

OC(Cn1cncn1)(Cn1cncn1)c1ccc(F)cc1F
not listed: [10] | [11] | [12] | [13] | [18]
inactive: all other assays above

NC(=O)c1cnccn1
not listed: [7] | [10] | [11] | [12] | [13] | [14]
inactive: all other assays above

CCCCCC(=O)O
not listed: [12] | [16] | [18]
inactive: all other assays above

CC#C[C@]1(O)CC[C@H]2[C@@H]3CCC4=CC(=O)CCC4=C3[C@@H](c3ccc(N(C)C)cc3)C[C@@]21C
not listed: [7] | [10] | [11] | [12] | [13] | [14] | [19] | [20]
inactive: all other assays above

CCCCCCO
not listed: [7]
inactive: all other assays above

CCCCCCc1ccc(O)cc1O
48.7 µM (active) and inactive: [1]
not listed: [7] | [10] | [11] | [14]
inactive: all other assays above
